# Among all 48,000 compounds or so, about 13,000 (27%) showed an effect of 50% or more. This is one part of the list.
# Test system: Wolbachia pipientis
# Assay: Anti-Wolbachia Cell-Based Screen
# Format: functional
# Design: scale not given: in the data most compounds retested in dose-response had high values
# Settings: 5 µM
row,Compound,Percent Effect [%]
1,Cc1cccc(CN2Cc3[nH]nc(COc4cccnc4)c3C2)n1.O=C(O)C(F)(F)F.O=C(O)C(F)(F)F.O=C(O)C(F)(F)F,3.508
2,O=C(CCOc1cccc(F)c1)N1CCCC(n2cncn2)C1 (configuration not stated),-0.888
3,Cc1cc(=O)[nH]c(SCC(=O)N(C)CC2Cc3ccccc3CN2C)n1 (configuration not stated),-1.755
4,c1cnc(NCC2Cn3nnc(-c4ccsc4)c3CO2)nc1 (configuration not stated),-8.794
5,CCC(NCCn1cc(C)cn1)C(=O)Nc1cc(C)on1 (configuration not stated),-26.17
6,CCC[C@H]1CN(S(=O)(=O)c2cc(C)ccc2C)C[C@@H]1N,-30.29
7,Cc1nc(CN2CCCN(C(=O)c3c(C)noc3C)CC2)cs1,14.06
8,COc1cc(CNCCn2cccn2)c2c(c1)CC(C)O2 (configuration not stated),-3.376
9,CCc1cnccc1C(=O)NC1CCN(Cc2ccccc2F)CC1,94.68
10,CN1CC2(CCN(C(=O)c3ccc4nccnc4c3)CC2)CC1=O,-6.042
11,N#Cc1cccc(CN2Cc3nccn3CC(CN3CCCC3)C2)c1.O=C(O)C(F)(F)F.O=C(O)C(F)(F)F (configuration not stated),90.25
12,O=C(COc1cccc(F)c1)N1C[C@@H](CN2CCCC2)C[C@H](CO)C1,-0.02776
13,CN1C[C@@H](n2cnc(-c3ccccc3)c2-c2ncc[nH]2)C[C@H]1C(=O)O,-3.61
14,CN1CCN2CCN(C(=O)c3cnn4cc(CCO)cnc34)CC2C1 (configuration not stated),-3.17
15,CC(NCC1CCN(CCO)CC1)c1ccc(F)c(Cl)c1 (configuration not stated),2.095
16,Cc1ccc(CSc2ncc(Br)c(C(=O)O)n2)cc1,104.9
17,Cc1nc2c(c(NC3CC3)n1)CCN(C(=O)C1(C#N)CC1)CC2,-9.329
18,CCn1c(C2CCN(C(=O)CCc3cc(Cl)no3)CC2)nn(C)c1=O,91.1
19,CC(C)SCc1cccc(NC(=O)NCCc2nnc[nH]2)c1,5.819
20,CS(=O)(=O)N1CCC2(CCCN(c3ncc(F)cn3)C2)C1 (configuration not stated),6.577
21,C1CC(NCc2nc(C3CC3)no2)CN(Cc2noc(C3CC3)n2)C1 (configuration not stated),4.824
22,Cn1c(=O)c2cc(C(=O)NCCc3ccccc3)ccc2n(C)c1=O,97.39
23,Cc1cccc(C2CCCN(C(=O)CN3C(=O)CCNC3=O)C2)c1 (configuration not stated),2.396
24,Cc1cc2c(o1)CC(C)(C)CC2NC(=O)CNC(=O)C1CC1 (configuration not stated),15.35
25,Cc1cccc(C(C)(C)CNC(=O)CN(C)c2cnccn2)c1,2.301

row,Compound,Percent Effect [%]
1,c1cncc(CN2CCCCC2c2ccc(Nc3cnccn3)nc2)c1 (configuration not stated),73.84
2,COc1ccc(C)cc1C1(CNc2cn[nH]c(=O)c2Cl)CCOCC1,1.939
3,CC(=O)N1CCCCCC1C1CCN(Cc2nnc(C(C)(C)C)o2)CC1.Cl (configuration not stated),-4.894
4,N#CCCN(CC1CCCO1)C(=O)c1ccsc1 (configuration not stated),115.2
5,COc1ccc(C2=CCN(C(=O)CN(C)Cc3ccoc3)CC2)cc1,39.3
6,COc1ccccc1OCc1cc(C(=O)N2[C@H](C)CC[C@@H]2C)n[nH]1,-29.7
7,CC(C)CCC(=O)N1CCN(C(=O)c2ccc3nccn3c2)CC1,-6.791
8,CC(C)COCC(NC(=O)c1ccccn1)c1ccco1 (configuration not stated),12.33
9,CC(C)(C)C(=O)N1CCC(c2nc(O)cc(-c3ccncc3)n2)CC1,112.4
10,CCOc1ncccc1C(=O)N1CCCC1c1c(C)nn(C)c1Cl (configuration not stated),122.7
11,CN(C)C(=O)CN1CCCC1c1cccc(Cc2ccccc2F)n1 (configuration not stated),121.7
12,CC(C)c1nc(C2CCCN(C(=O)c3ccc4nccn4c3)C2)no1 (configuration not stated),-6.875
13,Cn1c(C(N)=O)ccc1-c1ccccc1,3.483
14,CC(=O)NCC(=O)N1Cc2nccn2CC(CN(C)C(C)C)C1.O=C(O)C(F)(F)F (configuration not stated),-7.594
15,Cc1nccn1-c1ccc(N2CCC(N[C@H](C)C(C)C)CC2)cc1,17.33
16,CC(C)C1CN(Cc2cnc(N(C)C)nc2)CCCN1CC1CC1 (configuration not stated),-7.489
17,Cc1cccc2c1nc(COCC(=O)O)n2-c1cnc(N)cn1,0.6066
18,CC(Cc1ccco1)NS(=O)(=O)N1CCCCC1 (configuration not stated),-4.951
19,CNC(=O)[C@H]1C[C@@H]2CN(C(=O)c3ccncc3)C[C@@H]2N1S(C)(=O)=O.O=C(O)C(F)(F)F,89.45
20,CCn1ncnc1CN1CCC(CNC(=O)c2cccc(C)n2)C1 (configuration not stated),95.93
21,CN(CC1CCCCO1)c1nncc(-c2cccc(F)c2)n1 (configuration not stated),-2.947
22,CN(CCO)C[C@@H]1CN(C(=O)Cc2ccc3ccccc3c2)C[C@@H]1CO,-10.71
23,O=C(Nc1cc2c(cc1Br)OCCO2)NC1CCS(=O)(=O)C1 (configuration not stated),-24.26
24,CCOc1ccc(C(=O)N2CCCCC2Cn2nc(C)cc2C)cn1 (configuration not stated),118.2
25,O=C(NC[C@H]1OC[C@@H](NC2CCC(F)(F)CC2)[C@@H]1O)C1CCCC1,8.921

row,Compound,Percent Effect [%]
1,COc1c(C)cnc(CNC(=O)c2cnc3onc(C)c3c2)c1C,104.5
2,COCC1c2nnn(C)c2CCN1C(=O)COc1ccccc1OC (configuration not stated),111.7
3,CCN(CCNC(=O)c1cccnc1OCCOC)C1CC1,95.99
4,COc1cccc2c1N(Cc1noc(C3CC3)n1)CCC2,-4.254
5,Cc1ccc(CNCCCNS(C)(=O)=O)c(Br)c1,3.842
6,NC(=O)c1csc(N2C[C@@H](CN3CCC(O)CC3)[C@@H](CO)C2)n1,99.75
7,Cc1ccc(OCc2cccc(C(=O)N(C)CCC#N)c2)cn1,10.32
8,CO[C@H]1[C@@H]2CC[C@H]1CN(c1nc(C)nc3ccsc13)C2,116.9
9,Cc1nc(C)n(CC2CCCN(c3ccnc(-c4ccccc4)n3)C2)n1 (configuration not stated),-14.72
10,Cc1ccsc1C(=O)N1CCc2ncc(CN(C)C)n2CC1.O=C(O)C(F)(F)F,-9.607
11,Cc1noc(C)c1-c1cc(CCC2CN(CCC(N)=O)CCO2)ncn1 (configuration not stated),120.1
12,CC(C#N)CN(C)C(=O)CCNC(=O)OC(C)(C)C (configuration not stated),95.62
13,Cc1ccc(F)c(OC2(C(=O)O)CCN(C(=O)C3CCCC3)CC2)c1,-29.08
14,COC(=O)NCCCC(=O)NCC1(c2cccc(Cl)c2)CC1,-5.013
15,CCc1noc(CN(C)C(=O)c2ccnc(OC3CCC3)c2)n1,-5.488
16,O=C(NCCc1c[nH]cn1)C1CCCN(Cc2ccco2)C1 (configuration not stated),-20.31
17,O=C([C@@H]1CCCO1)N1CCC(Cn2cc(-c3ccsc3)nn2)CC1,-13.58
18,CN(C)C(=O)c1cccc(CN2CCOC(Cn3cncn3)C2)c1 (configuration not stated),102.1
19,Cc1oc(C(=O)O)cc1S(=O)(=O)Nc1cc(Cl)ccc1F,4.903
20,Cc1ccc(NC2CCN(C(=O)C(C)n3cncn3)CC2)nn1 (configuration not stated),101.5
21,COCC(=O)Nc1cc(Br)cnc1OCC(F)(F)F,-8.259
22,CCc1nc(C2CCCN2C(=O)c2nc(C)n3ccccc23)no1 (configuration not stated),-3.852
23,CNC(=O)[C@@H]1C[C@H](N)CN1S(=O)(=O)c1cc(Cl)c(Cl)s1,-16.04
24,CCN1CCOCC12CCN(c1nccs1)CC2.O=C(O)C(F)(F)F,-65.58
25,Cn1cc(C2CC(=O)NC23CCN(C(=O)c2ccc[nH]2)CC3)cn1 (configuration not stated),-5.816

row,Compound,Percent Effect [%]
1,CC1(C)CCN(Cc2ccccc2-c2nc(C(C)(C)C)cc(=O)[nH]2)C1,-0.3128
2,O=C(Cc1cccc(O)c1)NC1CCN(c2cccc(Cl)c2)C1 (configuration not stated),1.358
3,CC(C)(C)c1cnc(CN2CCC(NC(=O)Nc3ccccc3)CC2)o1,8.013
4,CC1CN(Cc2cccc(CN)c2)CCO1 (configuration not stated),-7.811
5,CCN(C(=O)CN1CCC(c2ccccc2)C1)C1CC1 (configuration not stated),4.674
6,CC(Nc1ccc(CCN2CCCCC2)cc1)C(=O)N(C)CCC#N (configuration not stated),-7.662
7,CC(=O)N1CCN(C(=O)Nc2ccccc2)CC2(CC(=O)N(C)C2)C1 (configuration not stated),-20.73
8,Cc1nccc(NCc2cc3n(n2)CCCN(S(C)(=O)=O)C3)n1,-4.835
9,C1CCC(c2nc3c(c(N4CCN5CCCC5C4)n2)CCNCC3)C1 (configuration not stated),-7.963
10,c1cc2c(cc1C[C@@H]1CC[C@H](CN3CCCOCC3)O1)OCO2,5.044
11,CC(C)c1cc(NCc2csc(C(C)C)n2)nc(N)n1,-18.23
12,O=C(O)C(F)(F)F.O=C(O)C(F)(F)F.c1cncc(-c2ccc3c(c2)CCC32CCN(Cc3ccco3)CC2)c1,99.06
13,CCN1CC(C(=O)N2CCc3cc(C(N)=O)n(C)c3C2)CCC1=O (configuration not stated),-10.45
14,COc1ccc(C(=O)NC[C@H]2COCc3nc4cc(C)ccc4n32)cc1,-9.863
15,O=S(=O)(c1ccc(F)cc1)N1CCOC[C@H](Oc2cnccn2)C1,-9.472
16,Cc1cc(C(=O)N2CCc3c(ncn3CCc3ccccc3)C2)on1,8.742
17,CNC(=O)N1CCC(NC(=O)c2cnn(C)c2)CC1,87.43
18,O=C(O)C(F)(F)F.O=C(O)C(F)(F)F.c1ccc(NCc2cn3c(n2)CN(Cc2cccs2)CC3)nc1,4.417
19,Cn1c(=O)n(C)c2nc(Cl)c(CC(=O)c3ccccc3)n2c1=O,119.1
20,CO[C@@H]1CCN(Cc2nccs2)C[C@@H]1Cc1ccccc1.O=C(O)C(F)(F)F,-16.15
21,O=C(O)C(F)(F)F.c1cncc(COC2COC3(CCN(c4cnccn4)CC3)C2)c1 (configuration not stated),8.045
22,CCn1c(C2CCNCC2)nn(CCCc2ccccc2)c1=O,0.4782

# Reference: ChEMBL document CHEMBL3988442, “University of Dundee, Small-Polar-MMV Screening Library” (2021)
